# Reference: publication PMC11006913
# Where a chain is given by its changes, count along the chain named.
# How the values were obtained:
# Experiment in all cases: PBM; 200 nM protein, PBS
# Conditions in all cases: dsDNA, one strand shown
# CRX [1] = target: CRX (Homo sapiens, UniProt O43186 26-111)
# VENTX [2] = target: T1, VENTX (Homo sapiens, UniProt O95231 78-163, R121Q)
# T1 sequence: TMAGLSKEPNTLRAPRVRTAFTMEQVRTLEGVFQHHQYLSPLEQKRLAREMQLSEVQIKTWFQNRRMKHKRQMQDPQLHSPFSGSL
# HOXB6 [3] = target: HOXB6 (Homo sapiens, UniProt P17509 132-218, K202E)
# Sequence of HOXB6 (Homo sapiens, UniProt P17509 132-218, K202E) (P17509 132-218 K202E): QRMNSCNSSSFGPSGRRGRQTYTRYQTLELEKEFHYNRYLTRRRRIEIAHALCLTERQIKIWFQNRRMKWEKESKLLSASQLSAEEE
# CRX [4] = target: CRX (Homo sapiens, UniProt O43186 26-111, E42D)
# Sequence of CRX (Homo sapiens, UniProt O43186 26-111, E42D) (O43186 26-111 E42D): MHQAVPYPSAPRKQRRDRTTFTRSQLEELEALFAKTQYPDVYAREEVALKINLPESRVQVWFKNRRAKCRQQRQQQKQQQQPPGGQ
# MSX2 [5] = target: MSX2 (Homo sapiens, UniProt P35548 130-214)
# Sequence of MSX2 (Homo sapiens, UniProt P35548 130-214) (P35548 130-214): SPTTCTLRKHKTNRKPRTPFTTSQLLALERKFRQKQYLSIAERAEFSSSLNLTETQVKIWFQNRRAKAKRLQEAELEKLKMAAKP
# MSX2 [6] = target: MSX2 (Homo sapiens, UniProt P35548 130-214, F161Y)
# Sequence of MSX2 (Homo sapiens, UniProt P35548 130-214, F161Y) (P35548 130-214 F161Y): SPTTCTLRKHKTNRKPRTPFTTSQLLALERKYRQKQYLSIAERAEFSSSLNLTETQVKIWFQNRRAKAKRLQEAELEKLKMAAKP
# CRX [7] = target: CRX (Homo sapiens, UniProt O43186 26-111, R41L)
# Sequence of CRX (Homo sapiens, UniProt O43186 26-111, R41L) (O43186 26-111 R41L): as the sequence (O43186 26-111 E42D) above, with R16L, D17E counted along it
# HOXB6 [8] = target: HOXB6 (Homo sapiens, UniProt P17509 132-218)
# Sequence of HOXB6 (Homo sapiens, UniProt P17509 132-218) (P17509 132-218): as the sequence (P17509 132-218 K202E) above, with E71K counted along it
# VENTX [9] = target: T2, VENTX (Homo sapiens, UniProt O95231 78-163, Y115F)
# T2 sequence: T1 sequence with Y38F, Q44R
# PITX2 = PITX2 (Homo sapiens, UniProt Q99697 72-157)
# NKX2-6 = target: T3, NKX2-6 (Homo sapiens, UniProt A6NCS4 118-204, R150C)
# T3 sequence: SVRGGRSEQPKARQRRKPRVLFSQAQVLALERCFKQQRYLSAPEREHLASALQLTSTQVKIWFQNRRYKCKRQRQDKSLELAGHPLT
# VAX1 [10] = target: VAX1 (Homo sapiens, UniProt Q5SQQ9 86-172)
# Sequence of VAX1 (Homo sapiens, UniProt Q5SQQ9 86-172) (Q5SQQ9 86-172): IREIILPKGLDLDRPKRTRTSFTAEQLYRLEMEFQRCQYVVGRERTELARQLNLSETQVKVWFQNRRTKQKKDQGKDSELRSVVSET
# VAX1 [11] = target: VAX1 (Homo sapiens, UniProt Q5SQQ9 86-172, T142I)
# Sequence of VAX1 (Homo sapiens, UniProt Q5SQQ9 86-172, T142I) (Q5SQQ9 86-172 T142I): as the sequence (Q5SQQ9 86-172) above, with T57I counted along it
# VAX1 [12] = target: VAX1 (Homo sapiens, UniProt Q5SQQ9 86-172, K157R)
# Sequence of VAX1 (Homo sapiens, UniProt Q5SQQ9 86-172, K157R) (Q5SQQ9 86-172 K157R): as the sequence (Q5SQQ9 86-172) above, with K72R counted along it
# HOXC10 [13] = target: HOXC10 (Homo sapiens, UniProt Q9NYD6 254-340)
# Sequence of HOXC10 (Homo sapiens, UniProt Q9NYD6 254-340) (Q9NYD6 254-340): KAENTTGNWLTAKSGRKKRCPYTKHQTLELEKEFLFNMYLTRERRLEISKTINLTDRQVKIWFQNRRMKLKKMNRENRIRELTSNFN
# HOXC10 [14] = target: HOXC10 (Homo sapiens, UniProt Q9NYD6 254-340, K271E)
# Sequence of HOXC10 (Homo sapiens, UniProt Q9NYD6 254-340, K271E) (Q9NYD6 254-340 K271E): as the sequence (Q9NYD6 254-340) above, with K18E counted along it
# MSX2 [15] = target: MSX2 (Homo sapiens, UniProt P35548 130-214, R199I)
# Sequence of MSX2 (Homo sapiens, UniProt P35548 130-214, R199I) (P35548 130-214 R199I): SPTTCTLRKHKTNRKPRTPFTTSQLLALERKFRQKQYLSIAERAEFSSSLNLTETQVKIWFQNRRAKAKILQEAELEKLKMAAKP
# PROP1 [16] = target: PROP1 (Homo sapiens, UniProt O75360 56-141)
# Sequence of PROP1 (Homo sapiens, UniProt O75360 56-141) (O75360 56-141): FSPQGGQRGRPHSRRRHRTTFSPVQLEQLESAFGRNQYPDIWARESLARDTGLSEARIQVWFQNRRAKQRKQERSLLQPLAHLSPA
# PROP1 [17] = target: PROP1 (Homo sapiens, UniProt O75360 56-141, R99H)
# Sequence of PROP1 (Homo sapiens, UniProt O75360 56-141, R99H) (O75360 56-141 R99H): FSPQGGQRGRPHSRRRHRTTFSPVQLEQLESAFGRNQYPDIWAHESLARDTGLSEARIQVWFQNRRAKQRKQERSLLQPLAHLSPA
# PROP1 [18] = target: PROP1 (Homo sapiens, UniProt O75360 56-141, F88S)
# Sequence of PROP1 (Homo sapiens, UniProt O75360 56-141, F88S) (O75360 56-141 F88S): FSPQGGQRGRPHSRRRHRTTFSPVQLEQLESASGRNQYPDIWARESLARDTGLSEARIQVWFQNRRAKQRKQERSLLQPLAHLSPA
# PAX4 [19] = target: T4, PAX4 (Homo sapiens, UniProt O43316 9-242, R200K)
# T4 sequence: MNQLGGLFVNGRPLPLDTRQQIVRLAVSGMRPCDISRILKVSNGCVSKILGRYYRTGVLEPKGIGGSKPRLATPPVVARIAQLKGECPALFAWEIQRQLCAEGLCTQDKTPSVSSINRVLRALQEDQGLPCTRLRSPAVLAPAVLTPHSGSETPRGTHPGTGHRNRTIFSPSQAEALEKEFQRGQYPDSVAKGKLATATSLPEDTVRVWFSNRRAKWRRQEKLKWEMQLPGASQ
# PAX4 [20] = target: T5, PAX4 (Homo sapiens, UniProt O43316 9-242)
# T5 sequence: T4 sequence with K192R
# PAX4 [21] = target: T6, PAX4 (Homo sapiens, UniProt O43316 9-242, R200Q)
# T6 sequence: T4 sequence with K192Q
# PAX4 [22] = target: T7, PAX4 (Homo sapiens, UniProt O43316 9-242, F177V)
# T7 sequence: T4 sequence with F169V, K192R
# PRRX1 [23] = target: PRRX1 (Homo sapiens, UniProt P54821 80-166, F113S)
# Sequence of PRRX1 (Homo sapiens, UniProt P54821 80-166, F113S) (P54821 80-166 F113S): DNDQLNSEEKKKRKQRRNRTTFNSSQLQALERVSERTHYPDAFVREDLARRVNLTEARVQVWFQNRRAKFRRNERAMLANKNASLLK
# HOXA2 [24] = target: HOXA2 (Homo sapiens, UniProt O43364 129-215, R185T)
# Sequence of HOXA2 (Homo sapiens, UniProt O43364 129-215, R185T) (O43364 129-215 R185T): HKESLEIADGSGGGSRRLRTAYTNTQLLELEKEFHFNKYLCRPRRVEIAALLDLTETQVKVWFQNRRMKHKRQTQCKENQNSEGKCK
# HOXA2 [25] = target: HOXA2 (Homo sapiens, UniProt O43364 129-215, R185K)
# Sequence of HOXA2 (Homo sapiens, UniProt O43364 129-215, R185K) (O43364 129-215 R185K): as the sequence (O43364 129-215 R185T) above, with T57K counted along it
# HOXA2 [26] = target: HOXA2 (Homo sapiens, UniProt O43364 129-215, Y150S)
# Sequence of HOXA2 (Homo sapiens, UniProt O43364 129-215, Y150S) (O43364 129-215 Y150S): as the sequence (O43364 129-215 R185T) above, with Y22S, T57R counted along it
# PRRX1 [27] = target: PRRX1 (Homo sapiens, UniProt P54821 80-166)
# Sequence of PRRX1 (Homo sapiens, UniProt P54821 80-166) (P54821 80-166): as the sequence (P54821 80-166 F113S) above, with S34F counted along it
# HOXA2 [28] = target: HOXA2 (Homo sapiens, UniProt O43364 129-215)
# Sequence of HOXA2 (Homo sapiens, UniProt O43364 129-215) (O43364 129-215): as the sequence (O43364 129-215 R185T) above, with T57R counted along it
# Sequence of CRX (Homo sapiens, UniProt O43186 26-111) (O43186 26-111): as the sequence (O43186 26-111 E42D) above, with D17E counted along it
sequence,measurement,setting,value
CCAGATTA,binding signal,CRX [1],"13 upbm affinity estimate (log intensity, higher = more binding, comparable within an allelic series)"
same,binding signal,VENTX [2],"10 upbm affinity estimate (log intensity, higher = more binding, comparable within an allelic series)"
same,binding signal,HOXB6 [3],"9.66 upbm affinity estimate (log intensity, higher = more binding, comparable within an allelic series)"
same,binding signal,CRX [4],"13 upbm affinity estimate (log intensity, higher = more binding, comparable within an allelic series)"
same,binding signal,MSX2 [5],"11.3 upbm affinity estimate (log intensity, higher = more binding, comparable within an allelic series)"
same,binding signal,MSX2 [6],"11.1 upbm affinity estimate (log intensity, higher = more binding, comparable within an allelic series)"
same,binding signal,CRX [7],"12.7 upbm affinity estimate (log intensity, higher = more binding, comparable within an allelic series)"
same,binding signal,HOXB6 [8],"10.3 upbm affinity estimate (log intensity, higher = more binding, comparable within an allelic series)"
AGATTAGC,binding signal,CRX [1],"13 upbm affinity estimate (log intensity, higher = more binding, comparable within an allelic series)"
same,binding signal,VENTX [2],"10.5 upbm affinity estimate (log intensity, higher = more binding, comparable within an allelic series)"
same,binding signal,VENTX [9],"10.4 upbm affinity estimate (log intensity, higher = more binding, comparable within an allelic series)"
same,binding signal,CRX [4],"13.1 upbm affinity estimate (log intensity, higher = more binding, comparable within an allelic series)"
same,binding signal,PITX2,"12.5 upbm affinity estimate (log intensity, higher = more binding, comparable within an allelic series)"
same,binding signal,CRX [7],"12.7 upbm affinity estimate (log intensity, higher = more binding, comparable within an allelic series)"
CGGCACGA,binding signal,CRX [1],"8.45 upbm affinity estimate (log intensity, higher = more binding, comparable within an allelic series)"
same,binding signal,NKX2-6,"9.55 upbm affinity estimate (log intensity, higher = more binding, comparable within an allelic series)"
same,binding signal,CRX [4],"8.43 upbm affinity estimate (log intensity, higher = more binding, comparable within an allelic series)"
same,binding signal,VAX1 [10],"6.96 upbm affinity estimate (log intensity, higher = more binding, comparable within an allelic series)"
same,binding signal,VAX1 [11],"7.11 upbm affinity estimate (log intensity, higher = more binding, comparable within an allelic series)"
same,binding signal,CRX [7],"8.41 upbm affinity estimate (log intensity, higher = more binding, comparable within an allelic series)"
same,binding signal,VAX1 [12],"7.16 upbm affinity estimate (log intensity, higher = more binding, comparable within an allelic series)"
CATCATAA,binding signal,CRX [1],"10.1 upbm affinity estimate (log intensity, higher = more binding, comparable within an allelic series)"
same,binding signal,HOXC10 [13],"11.7 upbm affinity estimate (log intensity, higher = more binding, comparable within an allelic series)"
same,binding signal,CRX [4],"10 upbm affinity estimate (log intensity, higher = more binding, comparable within an allelic series)"
same,binding signal,HOXC10 [14],"11.3 upbm affinity estimate (log intensity, higher = more binding, comparable within an allelic series)"
same,binding signal,CRX [7],"9.57 upbm affinity estimate (log intensity, higher = more binding, comparable within an allelic series)"
GTGCCACA,binding signal,CRX [1],"8.41 upbm affinity estimate (log intensity, higher = more binding, comparable within an allelic series)"
same,binding signal,CRX [4],"8.34 upbm affinity estimate (log intensity, higher = more binding, comparable within an allelic series)"
same,binding signal,MSX2 [15],"9.58 upbm affinity estimate (log intensity, higher = more binding, comparable within an allelic series)"
same,binding signal,MSX2 [5],"9.65 upbm affinity estimate (log intensity, higher = more binding, comparable within an allelic series)"
same,binding signal,PROP1 [16],"6.66 upbm affinity estimate (log intensity, higher = more binding, comparable within an allelic series)"
same,binding signal,PROP1 [17],"6.7 upbm affinity estimate (log intensity, higher = more binding, comparable within an allelic series)"
same,binding signal,VAX1 [10],"7.16 upbm affinity estimate (log intensity, higher = more binding, comparable within an allelic series)"
same,binding signal,PROP1 [18],"6.8 upbm affinity estimate (log intensity, higher = more binding, comparable within an allelic series)"
same,binding signal,MSX2 [6],"9.56 upbm affinity estimate (log intensity, higher = more binding, comparable within an allelic series)"
same,binding signal,VAX1 [11],"7.19 upbm affinity estimate (log intensity, higher = more binding, comparable within an allelic series)"
same,binding signal,CRX [7],"8.33 upbm affinity estimate (log intensity, higher = more binding, comparable within an allelic series)"
same,binding signal,VAX1 [12],"7.08 upbm affinity estimate (log intensity, higher = more binding, comparable within an allelic series)"
AAAGATTA,binding signal,CRX [1],"12.9 upbm affinity estimate (log intensity, higher = more binding, comparable within an allelic series)"
same,binding signal,PAX4 [19],"10.9 upbm affinity estimate (log intensity, higher = more binding, comparable within an allelic series)"
same,binding signal,PAX4 [20],"11.2 upbm affinity estimate (log intensity, higher = more binding, comparable within an allelic series)"
same,binding signal,CRX [4],"12.8 upbm affinity estimate (log intensity, higher = more binding, comparable within an allelic series)"
same,binding signal,PAX4 [21],"11.1 upbm affinity estimate (log intensity, higher = more binding, comparable within an allelic series)"
same,binding signal,PITX2,"12.3 upbm affinity estimate (log intensity, higher = more binding, comparable within an allelic series)"
same,binding signal,PAX4 [22],"10.3 upbm affinity estimate (log intensity, higher = more binding, comparable within an allelic series)"
same,binding signal,CRX [7],"12.6 upbm affinity estimate (log intensity, higher = more binding, comparable within an allelic series)"
GGACCGCC,binding signal,CRX [1],"8.02 upbm affinity estimate (log intensity, higher = more binding, comparable within an allelic series)"
same,binding signal,PRRX1 [23],"9.27 upbm affinity estimate (log intensity, higher = more binding, comparable within an allelic series)"
same,binding signal,HOXB6 [3],"8.98 upbm affinity estimate (log intensity, higher = more binding, comparable within an allelic series)"
same,binding signal,HOXA2 [24],"7.28 upbm affinity estimate (log intensity, higher = more binding, comparable within an allelic series)"
same,binding signal,CRX [4],"8.13 upbm affinity estimate (log intensity, higher = more binding, comparable within an allelic series)"
same,binding signal,PITX2,"7.63 upbm affinity estimate (log intensity, higher = more binding, comparable within an allelic series)"
same,binding signal,HOXA2 [25],"10.2 upbm affinity estimate (log intensity, higher = more binding, comparable within an allelic series)"
same,binding signal,HOXA2 [26],"10.4 upbm affinity estimate (log intensity, higher = more binding, comparable within an allelic series)"
same,binding signal,CRX [7],"8.16 upbm affinity estimate (log intensity, higher = more binding, comparable within an allelic series)"
same,binding signal,PRRX1 [27],"9.42 upbm affinity estimate (log intensity, higher = more binding, comparable within an allelic series)"
same,binding signal,HOXA2 [28],"7.23 upbm affinity estimate (log intensity, higher = more binding, comparable within an allelic series)"
same,binding signal,HOXB6 [8],"9.08 upbm affinity estimate (log intensity, higher = more binding, comparable within an allelic series)"
